Test systems include NCI-H23 lung; NCI-H226 lung; NCI-H322M lung; HOP-62 NSCLC; NCI-H460 lung; HOP-92 NSCLC; NCI-H522 lung; A549/ATCC NSCLC; 786-0 renal; COLO 205 colon; DU-145 prostate; K-562 leukemia; MALME-3M melanoma; MDA-MB-231 breast; RXF 393 renal; SF-268 CNS; SF-295 CNS; SF-539 CNS; UACC-257 melanoma; M14 melanoma.
Assay in all cases: NCI-60 one-dose screen, 48 h (100 = growth as untreated, 0 = no growth, -100 = all killed)
Conditions in all cases: 10 µM unless noted

Molecules are shown by their SMILES. Compounds without any hit were thinned out: in the full panel of roughly 83,000, 20% have a hit.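 In brief: 96-well plates, 48 h treatment, single concentration, percent growth endpoint.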 Values without a mark were called inactive. Active and inactive are the calls of the source. The calls were made as follows: active = growth percent below 10; inactive = the rest.

Turning to `COc1ccc(NC(=O)c2ccc(Nc3ncnc4c3cnn4-c3cccc(F)c3)cc2)cc1`, the growth with NCI-H23 lung was 103%; with NCI-H226 lung, 103%; in the assay on NCI-H322M lung, 103%; in the assay on HOP-62 NSCLC, 101%; in the assay on NCI-H460 lung, 102%; with HOP-92 NSCLC, 96.4%. In addition, the growth is 96.9% with NCI-H522 lung; 101% with A549/ATCC NSCLC; 104% in the assay with 786-0 renal; 109% in the assay with COLO 205 colon; 103% in the assay with DU-145 prostate; 94.8% with K-562 leukemia. For the same compound, the growth in the assay on MALME-3M melanoma is 92.6%; in the assay on MDA-MB-231 breast it was 92%; in the assay with RXF 393 renal, 90.2%; in the assay with SF-268 CNS it was 99.1%; with SF-295 CNS it was 98.3%; in the assay on SF-539 CNS it was 96.5%. Moreover, the growth in the assay on UACC-257 melanoma was 97.9%; in the assay on M14 melanoma, 98.4%.
With `NS(=O)(=O)c1ccc(C(=O)NN2C(=O)c3ccccc3C2=O)cc1`, the growth was 105% with NCI-H23 lung; 111% in the assay on NCI-H226 lung; 110% in the assay with NCI-H322M lung; 108% with HOP-62 NSCLC; 112% with NCI-H460 lung; 107% with HOP-92 NSCLC. Besides, the growth with NCI-H522 lung is 99.5%; in the assay with A549/ATCC NSCLC it was 110%; in the assay on 786-0 renal it was 105%; in the assay with COLO 205 colon it was 108%; with DU-145 prostate, 105%; in the assay with K-562 leukemia, 101%. For the same compound, the growth was 109% with MALME-3M melanoma; 109% in the assay with MDA-MB-231 breast; 120% in the assay on RXF 393 renal; 92.8% in the assay with SF-268 CNS; 98.7% in the assay on SF-295 CNS; 113% with SF-539 CNS. The growth is 110% with UACC-257 melanoma and 104% with M14 melanoma.
For the compound `C=C(C)[C@@H]1CC[C@]2(C(=O)N3CCN(C)CC3)CC[C@]3(C)[C@H](CC[C@@H]4[C@@](C)(CCC(=O)O)[C@H](C(=C)C)CC[C@]43C)[C@@H]12`, the growth with NCI-H23 lung is 95.4%; with NCI-H226 lung it was 93.3%; in the assay on NCI-H322M lung, 98.5%; in the assay on HOP-62 NSCLC, 95.5%; in the assay with NCI-H460 lung, 78%; in the assay on HOP-92 NSCLC, 78.6%. For the same compound, the growth in the assay with NCI-H522 lung was 73.5%; with A549/ATCC NSCLC, 65.7%; in the assay on 786-0 renal it was 90.2%; in the assay on COLO 205 colon, 94.3%; in the assay with DU-145 prostate it was 99.9%; in the assay with K-562 leukemia, 58%. Moreover, the growth was 87% in the assay on MALME-3M melanoma; 91.2% in the assay with MDA-MB-231 breast; 93.3% with RXF 393 renal; 80.6% in the assay on SF-268 CNS; 78.8% with SF-295 CNS; 92.6% in the assay with SF-539 CNS. In addition, the results for the growth in the assay on UACC-257 melanoma and with M14 melanoma were 83.5% and 87.1%, respectively.
For the compound `CCN1C2CCC1/C(=C\c1ccccc1)C(=O)/C2=C/c1ccccc1`, the growth with NCI-H23 lung is 32.5%; in the assay with NCI-H226 lung it was 59.9%; with NCI-H322M lung, 51.6%; with HOP-62 NSCLC it was 59.8%; with NCI-H460 lung, 51.5%; in the assay with HOP-92 NSCLC, 58.5%. The growth is 41.3% in the assay with NCI-H522 lung; 72.9% in the assay on A549/ATCC NSCLC; 57.2% in the assay with 786-0 renal; 43.5% in the assay on COLO 205 colon; 1.64% (active) in the assay with DU-145 prostate; 32.1% in the assay on K-562 leukemia. Further, the growth is 63.7% in the assay on MALME-3M melanoma; 79.2% in the assay with MDA-MB-231 breast; 48.9% in the assay on RXF 393 renal; 42.8% with SF-268 CNS; 48.4% with SF-295 CNS; 45.4% in the assay on SF-539 CNS. In addition, the figures for the growth in the assay on UACC-257 melanoma and in the assay on M14 melanoma were 52.2% and 48.2%, respectively.
`Clc1ccc2nn3c4ccccc4c(OCCN4CCOCC4)nc3c2c1`: the growth in the assay with NCI-H23 lung was 87.1%; in the assay with NCI-H226 lung it was 94.6%; with NCI-H322M lung, 84.4%; in the assay on HOP-62 NSCLC, 90.6%; with NCI-H460 lung, 99.9%; with HOP-92 NSCLC, 72.9%. Further, the growth is 74.5% in the assay on NCI-H522 lung; 91.8% with A549/ATCC NSCLC; 80.9% in the assay with 786-0 renal; 90% with COLO 205 colon; 98.9% in the assay with DU-145 prostate; 88.2% with K-562 leukemia. Also, the growth with MALME-3M melanoma is 134%; in the assay on MDA-MB-231 breast, 81.4%; in the assay with RXF 393 renal, 79.3%; in the assay with SF-268 CNS it was 91.8%; in the assay with SF-295 CNS it was 93.9%; in the assay with SF-539 CNS, 91.6%. Moreover, the growth in the assay with UACC-257 melanoma was 107%; with M14 melanoma, 122%.
For `O=C(c1ccc(Br)cc1)C(Br)C(c1ccc(Cl)cc1)C(c1ccccc1)[N+](=O)[O-]` (stereo not given), the growth in the assay on NCI-H23 lung was 91.4%; with NCI-H226 lung it was 99.3%; in the assay on NCI-H322M lung it was 101%; in the assay with HOP-62 NSCLC, 99.7%; in the assay on NCI-H460 lung, 95.5%; with HOP-92 NSCLC, 107%. In addition, the growth in the assay on NCI-H522 lung is 85.7%; with A549/ATCC NSCLC, 93.8%; in the assay on 786-0 renal it was 90.3%; in the assay on COLO 205 colon, 110%; in the assay with DU-145 prostate, 97.5%; in the assay with K-562 leukemia it was 106%. In addition, the growth in the assay with MALME-3M melanoma is 86.2%; in the assay with MDA-MB-231 breast, 85.4%; in the assay with RXF 393 renal, 77.2%; in the assay with SF-268 CNS it was 90.2%; in the assay with SF-295 CNS it was 95.1%; with SF-539 CNS it was 96%. The growth is 102% with UACC-257 melanoma and 92.8% with M14 melanoma.
Turning to `Clc1ccc(Nc2nnc(CNc3ccccc3)c3ccccc23)cc1`, the growth is 9.95% (active) with NCI-H23 lung; 25% with NCI-H226 lung; 30.4% with NCI-H322M lung; 27.4% in the assay on HOP-62 NSCLC; 17.7% with NCI-H460 lung; -19.3% (active) in the assay on HOP-92 NSCLC. Further, the growth in the assay with NCI-H522 lung was -5.92% (active); with A549/ATCC NSCLC it was 20.3%; with 786-0 renal, 21.4%; in the assay with COLO 205 colon it was 11.9%; in the assay on DU-145 prostate, 19%; in the assay with K-562 leukemia it was 5.39% (active). Also, the growth with MALME-3M melanoma is -13.8% (active); with MDA-MB-231 breast, 19.9%; with RXF 393 renal it was 25.7%; with SF-268 CNS, 20.9%; with SF-295 CNS, 14.3%; in the assay with SF-539 CNS it was 34%. Also, the growth with UACC-257 melanoma was -6.49% (active); in the assay on M14 melanoma, 5.8% (active).
Regarding `NS(=O)(=O)c1ccc(C(=O)N=Nc2c(O)[nH]c3ccc(Cl)cc23)cc1`, the growth with NCI-H23 lung was 98.3%; with NCI-H226 lung, 103%; in the assay with NCI-H322M lung, 104%; with HOP-62 NSCLC, 100%; in the assay on NCI-H460 lung, 106%; in the assay on HOP-92 NSCLC it was 103%. Further, the growth in the assay on NCI-H522 lung is 89.3%; with A549/ATCC NSCLC, 104%; in the assay with 786-0 renal it was 102%; in the assay on COLO 205 colon, 120%; with DU-145 prostate it was 102%; in the assay with K-562 leukemia it was 98.3%. Besides, the growth in the assay on MALME-3M melanoma was 90.3%; with MDA-MB-231 breast, 98.7%; in the assay with RXF 393 renal, 109%; in the assay with SF-268 CNS it was 91.9%; in the assay on SF-295 CNS, 98.7%; in the assay on SF-539 CNS, 96.4%. Further, the growth with UACC-257 melanoma is 103%; with M14 melanoma, 102%.

The values above are taken from PubChem BioAssay (NCI).
